Laboratory results reported in PubChem BioAssay (NCI).
Compounds without any hit were thinned out: in the full panel of roughly 83,000, 20% have a hit.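 48-hour exposure, single concentration, 96-well plates; percent growth endpoint where 0 means no net growth. Active: below 10.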 Activity calls are given as the source filed them.

Tests used:
Experiment in all cases: NCI-60 one-dose screen, 48 h (100 = growth as untreated, 0 = no growth, -100 = all killed)
Conditions in all cases: 10 µM unless noted
[1] = system: NCI-H23 lung
[2] = system: NCI-H226 lung
[3] = system: NCI-H322M lung
[4] = system: HOP-62 NSCLC
[5] = system: NCI-H460 lung
[6] = system: HOP-92 NSCLC
[7] = system: NCI-H522 lung
[8] = system: A549/ATCC NSCLC
[9] = system: 786-0 renal
[10] = system: COLO 205 colon

Measured: growth

Oc1ccc2cc(Br)ccc2c1-c1c(O)ccc2cc(Br)ccc12
active: [5] 8.23%
inactive: [1] 55.4% | [2] 81.6% | [3] 57.1% | [4] 72.2% | [6] 20% | [7] 53.9% | [8] 44% | [9] 77.8% | [10] 54.7%

Nc1cccc(-c2nc3sccn3c2-c2ccnc(NCCNS(=O)(=O)c3ccc(C(F)(F)F)cc3)n2)c1
active: [6] -6.13%
inactive: [1] 56% | [2] 29.3% | [3] 42.4% | [4] 49.6% | [5] 43.5% | [7] 71.6% | [8] 30% | [9] 65.5% | [10] 58.8%

Cc1ccc(/C=C2\CN(C(=O)CCN3CCC(=NO)CC3)C/C(=C\c3ccc(C)cc3)C2=O)cc1
inactive: [2] 81% | [3] 16.8% | [4] 46.9% | [6] 72.2% | [8] 50.8%
active: [1] 7.62% | [5] -42.5% | [7] -28.6% | [9] -15.5% | [10] -35.4%

N=C(N)c1ccc(-c2cc(Cl)cc(Cl)c2)cn1
inactive: [1] 97.6% | [2] 82.4% | [3] 94% | [4] 91.6% | [5] 96.9% | [6] 59.3% | [7] 90.1% | [8] 93.9% | [9] 95.3% | [10] 19.5%

COc1cc(C2C3=C(COC3=O)Nc3cc4c(cc32)CCC4)cc2c1OCO2 (stereo not given)
active: [5] 7.05% | [7] -3.96% | [10] -63.1%
inactive: [1] 19.6% | [2] 31.9% | [3] 50.7% | [4] 35.5% | [6] 41.1% | [8] 18.7% | [9] 18.1%

CCCCCCCCCCCCNC(=O)[C@H]1CSC(c2cc(Br)cs2)N1 (stereo not given in full)
inactive: [1] 18.1% | [2] 10.4% | [3] 54% | [6] 61.7% | [8] 71% | [9] 38.3% | [10] 108%
active: [4] -97.5% | [5] -48.4% | [7] -1.62%

c1coc(CNc2ccnc(Nc3ccc(OCCN4CCCCC4)cc3)n2)c1
inactive: [1] 86.7% | [2] 68.1% | [3] 101% | [4] 93.1% | [5] 89.2% | [6] 69.5% | [7] 85.3% | [8] 92.5% | [9] 94.9% | [10] 89.5%

COc1cc(-c2nn(-c3cccc(NC(=O)Nc4ccc(Cl)c(C(F)(F)F)c4)c3)cc2-c2ccncc2)ccc1Cl
inactive: [2] 12.1% | [3] 32.3% | [9] 15.1%
active: [1] 5.69% | [4] 5.4% | [5] 1.7% | [6] -37.5% | [7] -13.9% | [8] -10.4% | [10] -91.6%

CCC(C)/C(=C\C#N)NCCCN/C(=C/C#N)C(C)CC (stereo not given)
inactive: [1] 97.3% | [2] 103% | [3] 103% | [4] 106% | [5] 116% | [6] 86.5% | [7] 83.5% | [8] 103% | [9] 98.1% | [10] 111%

COc1ccc(C2C=C(c3ccc(N)cc3)N=C3SC=CN32)cc1OC (stereo not given)
inactive: [1] 101% | [2] 107% | [3] 102% | [4] 108% | [5] 116% | [6] 109% | [7] 101% | [8] 99.7% | [9] 104% | [10] 114%

CCN(CC)CCCNc1nccc2ccc(Cl)cc12
inactive: [1] 107% | [2] 97.9% | [3] 104% | [4] 96.5% | [5] 103% | [6] 68.1% | [7] 102% | [8] 94.9% | [9] 104% | [10] 108%

O=S1(=O)CCC(N(/N=C/c2ccco2)c2ccccc2)C1 (stereo not given)
inactive: [1] 102% | [2] 104% | [3] 102% | [4] 104% | [5] 107% | [6] 96.5% | [7] 95.5% | [8] 97.9% | [9] 103% | [10] 117%

COc1ccc(S(=O)(=O)n2cc(C(=O)C(=O)Nc3ccncc3)c3ccccc32)cc1F
inactive: [1] 65.2% | [2] 82.9% | [3] 88.6% | [4] 61.4% | [5] 69.5% | [6] 62.1% | [7] 65.3% | [8] 71% | [9] 84.7% | [10] 94%

C=C[C@@H]1C[C@@H]2Cc3cc(Cl)ccc3N1O2
inactive: [1] 101% | [2] 88.9% | [3] 130% | [4] 94.8% | [5] 97.5% | [6] 67% | [7] 92.7% | [8] 100% | [9] 102% | [10] 94.3%

COc1cc(NC(=O)SC2=NCCS2)cc(OC)c1
inactive: [1] 95% | [2] 98.7% | [3] 110% | [4] 108% | [5] 101% | [6] 84.7% | [7] 86.4% | [8] 101% | [9] 101% | [10] 109%

COc1ccc(CN2CCc3c(Sc4ccccc4)nc(N)nc3C2=O)c(OC)c1
active: [6] -11.4%
inactive: [1] 49% | [2] 67.6% | [3] 67.9% | [4] 86.2% | [5] 64.6% | [7] 21.3% | [8] 60.5% | [9] 62.4% | [10] 80.2%

Cc1[nH]c2ccc(F)cc2c1CCNC(=O)C1CCN(C(=O)c2ccccc2)C1 (stereo not given)
active: [6] -0.166% [25 µM]
inactive: [1] 88.6% [25 µM] | [2] 90.2% [25 µM] | [3] 61.8% [25 µM] | [4] 93.3% [25 µM] | [5] 101% [25 µM] | [7] 95.1% [25 µM] | [8] 97.8% [25 µM] | [9] 89.9% [25 µM] | [10] 101% [25 µM]

COc1cc(-c2ncn(/C=C\C(=O)OC(C)C)n2)cc(C(F)(F)F)c1
active: [2] -47% | [3] 0.838% | [4] -18.5% | [5] -31.7% | [6] 7.61% | [7] -70.9% | [9] 9.65% | [10] -62.2%
inactive: [1] 17.5% | [8] 12.9%

NC1=NC(SCc2ccccc2CCl)c2ncn(Cc3ccccc3CCl)c2N1 (stereo not given)
active: [7] -92%
inactive: [1] 70.8% | [2] 60.2% | [3] 80.8% | [4] 74.5% | [5] 80.7% | [6] 24% | [8] 80.3% | [9] 64.2% | [10] 43.9%

C=C[C@@H]1C[C@H](O)Cc2c(C)cc(C)cc2N1
inactive: [1] 97.6% | [2] 104% | [3] 117% | [4] 91.5% | [5] 102% | [6] 75.1% | [7] 101% | [8] 98.3% | [9] 98.8% | [10] 106%
